Among the data in PubChem BioAssay (EPA / NIEHS) are outcome and AC50 values, retold here.

Where “and” joins values, the source holds several entries; their conditions need not be identical. Equal values may be shown once. The source holds several records for some structures; these can differ, active in one and inactive in another. Calls of active or inactive are those of the source. The calls were made as follows: active = hit-call score of the fitted dose curve at least 0.9, where 1 is the maximum; inactive = score below 0.9.

The AC50 is the concentration giving half of the maximal activity seen.

Read-out in the assay: Vascular endothelial growth factor receptor 2 (Homo sapiens) (UniProt P35968)
Nature of the assay: BSK_4H_VEGFRII: BioMAP Diversity Plus: 4H Assay for Vascular endothelial growth factor receptor 2 (VEGFR2) Biomarker Activity (AID 2283031). Conditions: primary human endothelial cells (HUVEC); actives raise or lower the signal. The protocol:
BSK_4H is a cell-based, multiplexed-readout assay that uses umbilical vein endothelium, a human vascular primary cell, with measurements taken at 24 hours after chemical dosing in a 96-well plate.BSK_4H_VEGFRII is an assay component measured in the BSK_4H assay. It measures VEGFRII antibody related to regulation of gene expression using ELISA technology.Data from the assay component BSK_4H_VEGFRII was analyzed into 1 assay endpoint. This assay endpoint, BSK_4H_VEGFRII, was analyzed with bidirectional fitting relative to DMSO as the negative control and baseline of activity. Using a type of binding reporter, gain or loss-of-signal activity can be used to understand changes in the signaling as they relate to the gene KDR. Furthermore, this assay endpoint can be referred to as a primary readout, because this assay has produced multiple assay endpoints where this one serves a signaling function. To generalize the intended target to other relatable targets, this assay endpoint is annotated to the kinase intended target family, where the subfamily is receptor tyrosine kinase.
The levels of cell surface (or secreted, indicated by the prefix "s") biomarker endpoints were measured by ELISA. Overt cytotoxicity to cells in confluent adherent cultures (all systems other than the BT system) was assessed by measuring total protein levels using sulforhodamine B (SRB) staining in parallel cultures at the time of biomarker measurements, indicated as SRB endpoints. For proliferation assays for adherent cell types, individual cell types are cultured at sub-confluence and relative cell numbers quantified by SRB staining at time points optimized for each system (48 h: 3C and CASM3C systems; 72 h: BT and HDF3CGF systems; 96 h: SAg system). SRB was performed by staining cells with 0.1% SRB after fixation with 10% TCA and reading wells at 560 nm.Viability and proliferation of PBMC (T cells) was quantified by Alamar Blue reduction for the SAg and BT systems. For PBMC viability (referred to as PBMC Cytotoxicity within the assay endpoint names), cells were plated (75,000/well in a 96-well plate) and then chemical samples added for 1 h before addition of activators, SEB and TSST-1 (20 ng/mL final concentration each). Cells were incubated for 90 h. Then, Alamar Blue (20 uL/well) (Invitrogen, Cat DAL1100) was added for 6 h, and the plates were read with a fluorescence microplate reader at 546/580 nm (excitation/emission). For PBMC proliferation, cells were plated and activated as above but incubated for only 16 h prior to addition of Alamar Blue. Plates were read after 6 h.
Take `CNC(=O)ON=CC(C)(C)SC`: the outcome was inactive.

Take `COc1ccc(C(c2ccc(OC)cc2)C(Cl)(Cl)Cl)cc1`: the AC50 is 31.2 µM (active).

With `O=C(O)COc1nc(Cl)c(Cl)cc1Cl`, the outcome was inactive.

Consider `Oc1ccccc1-c1ccccc1`, for which the result was inactive.

Turning to `CO/C=C(/C(=O)OC)c1ccccc1Oc1cc(Oc2ccccc2C#N)ncn1`, the result was inactive and the AC50 was 21.1 µM (active).

For `CCOC(=O)C(Cl)Cc1cc(-n2nc(C)n(C(F)F)c2=O)c(F)cc1Cl` (stereo not given), the outcome was inactive.

Regarding `COC(=O)c1ccccc1C(=O)OC`, the result was inactive.

With `CCCCNC(=O)OCC#CI`, the concentration at half-maximal activity (AC50) is 22.9 µM (active) and 32.7 µM (active).

As for `CC1COC(Cn2cncn2)(c2ccc(Oc3ccc(Cl)cc3)cc2Cl)O1` (stereo not given), the result was inactive.

For `Cc1cc(Cl)ccc1OCC(=O)O`, the result was inactive.

Consider `COc1nc(NC(C)C)nc(NC(C)C)n1`, for which the result was inactive.

Consider `Cc1ccc(-c2c(Cl)nc(C#N)n2S(=O)(=O)N(C)C)cc1`, for which the AC50 is 20 µM (active).

Turning to `COC(=O)N(OC)c1ccccc1COc1ccn(-c2ccc(Cl)cc2)n1`, the result was inactive.

As for `CCCC1COC(Cn2cncn2)(c2ccc(Cl)cc2Cl)O1` (stereo not given), the result was inactive.

As for `COP(=S)(OC)Oc1nc(Cl)c(Cl)cc1Cl`, the result was inactive.

As to `CCNc1nc(Cl)nc(NC(C)C)n1`, the outcome was inactive.

Take `COc1nc(C)nc(NC(=O)NS(=O)(=O)c2ccccc2CCC(F)(F)F)n1`: the result was inactive.

As for `CC1=C(C(=O)Nc2ccccc2)SCCO1`, the outcome was inactive.

Turning to `Fc1ccc(Oc2ccnc3cc(Cl)cc(Cl)c23)cc1`, the AC50 was 27.2 µM (active).

In the case of `CCCCNC(=O)n1c(NC(=O)OC)nc2ccccc21`, the outcome was inactive.

Regarding `COC(=O)C(C)Oc1ccc(Oc2ccc(Cl)cc2Cl)cc1` (stereo not given), the AC50 was 20 µM (active) and the result was inactive.

On to `C=CCC1=C(C)[C@@H](OC(=O)[C@@H]2[C@@H](C=C(C)C)C2(C)C)CC1=O`, for which the AC50 is 35.8 µM (active).

As to `N#Cc1cc(Br)c(O)c(Br)c1`, the outcome was inactive.

Regarding `CC(Oc1ccc(Cl)cc1Cl)C(=O)O` (stereo not given), the result was inactive.

In the case of `N#CC(CCc1ccc(Cl)cc1)(Cn1cncn1)c1ccccc1` (stereo not given), the result was inactive.

As to `COP(N)(=O)SC` (stereo not given), the outcome was inactive.

Consider `C=CCC1=C(C)C(OC(=O)C2C(C=C(C)C)C2(C)C)CC1=O` (stereo not given), for which the AC50 was 21 µM (active) and 29.4 µM (active) and 20 µM (active); the outcome was inactive.

As for `CCOP(=S)(OCC)SCn1c(=O)oc2cc(Cl)ccc21`, the result was inactive.

Consider `COC(=O)C=C(C)OP(=O)(OC)OC`, for which the result was inactive.

With `COc1nc(C)nc(NC(=O)NS(=O)(=O)c2ccccc2Cl)n1`, the result was inactive.

With `O=C(O)c1nc(Cl)ccc1Cl`, the outcome was inactive.

Consider `CCc1nn(C)c(C(=O)NCc2ccc(C(C)(C)C)cc2)c1Cl`, for which the result was inactive.

Take `COc1cnc(OC)n2nc(NS(=O)(=O)c3c(OCC(F)F)cccc3C(F)(F)F)nc12`: the result was inactive.

For `CN(C)C(=S)SSC(=S)N(C)C`, the outcome was inactive.

With `CCCCC(CC)COC(=O)c1ccccc1C(=O)OCC(CC)CCCC` (stereo not given), the outcome was inactive.

On to `CCCCOC(=O)c1ccccc1C(=O)OCCCC`, for which the outcome was inactive.

On to `CON(C)C(=O)Nc1ccc(Cl)c(Cl)c1`, for which the result was inactive.
